ERa coact inh – blocks coactivator binding to human estrogen receptor alpha | inhibition, % at 25.6 µM | AID 629 | TR-FRET ER-alpha LBD / SRC-1 peptide, estradiol-bound | hit rate 1.7% among 86,000; in the data active = inhibition above about 50%;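 also: 0% = receptor plus peptide control and 100% = peptide only without receptor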
ERa coact pot – enhances coactivator binding to human estrogen receptor alpha. P03372. TR-FRET ERalpha-LBD/SRC-Cy5 coactivator binding, 2 h; 100 = basal binding, no effect. coactivator binding (% of control), % at 25.6 µM. hit rate 1.3% among 86,000; in the data active = activity above about 200%;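 also: binding measured in presence of low estradiol as agonist stimulus; 0% = peptide alone without receptor and 100% = receptor with peptide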
PTPN22 inh 2 – inhibitors of human LYP (PTPN22) phosphatase; Q9Y2R2; recombinant LYP catalytic domain, DiFMUP fluorescence; inhibition, % at 2 µM; hit rate 0.21% among 96,000;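 active = inhibition at 2 µM at or above a set limit, the screen mean plus 3 SD, cut at about 24% in these data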;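 also: 0% = DMSO with enzyme and 100% = enzyme fully blocked by orthovanadate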
LYP act – LYP (human) phosphatase activation | recombinant LYP, DiFMUP fluorescence; 0 = plate median, 100 = signal doubled | hit rate 0.11% among 96,000 | activation, % at 2 µM;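 active = activation at 2 µM above a set limit, the mean plus 5 SD, cut at about 37% in these data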
FAK inh – blocks human focal adhesion kinase activity; Q05397; biochemical FAK kinase activity assay; inhibition, %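 (tested at 7 µM)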; hit rate 0.84% among 97,000; AID 727; in the data active = inhibition above about 19%;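 also: 0% = DMSO and 100% = reference compound high control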
ERb SRC1 inh – ER-beta (human) coactivator binding inhibition; Q92731; TR-FRET ER-beta LBD / SRC1-Cy5 peptide binding; receptor agonist-loaded with 1 µM estradiol; inhibition, % at 25.6 µM; hit rate 1.3% among 86,000; AID 633;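 active = compounds whose percent inhibition of the receptor-coactivator binding signal exceeds about 50% in the single-dose screen, limit read from the data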;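 also: 0% = receptor plus peptide wells without compound and 100% = peptide-only wells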
Numbers without * were called inactive; [ ] = dose if it differs, or a comment. In the library only some 3.4% were active in any assay of this set; here they are far more common.

How did O=C(CN1C(=O)c2ccccc2C1=O)Nc1ccc(-c2nc3ccccc3o2)cc1 do in these assays?
ERa coact inh: -1.9; ERa coact pot: 213.4*; PTPN22 inh 2: -13.2; LYP act: 12.8; FAK inh: 4.4; ERb SRC1 inh: -2.4

How did CC(C)(C)OC(=O)NC(CCCCNC=O)C(=O)O (configuration not stated) do in these assays?
ERa coact inh: -6.0; ERa coact pot: 113.6; PTPN22 inh 2: -8.3; LYP act: 7.4; FAK inh: -1.3; ERb SRC1 inh: -4.7

How did COc1ccc(CC(=O)Nc2ccc(-c3noc(-c4ccccc4OC)n3)cc2)cc1 do in these assays?
ERa coact inh: 31.1; ERa coact pot: 328.3*[fluorescence artefact?]; PTPN22 inh 2: 0.3; LYP act: 2.1; FAK inh: 6.4; ERb SRC1 inh: 15.6

Results for CCc1ccc(C(=O)CSc2n[nH]c(-c3ccncc3)n2)cc1 ?
ERa coact inh: 9.1; ERa coact pot: 101.4; PTPN22 inh 2: -2.9; LYP act: 5.5; FAK inh: 3.8; ERb SRC1 inh: -19.6

How did Nc1nc(-n2cnnc2)nn1-c1ccccc1 do in these assays?
ERa coact inh: -8.8; ERa coact pot: 97.3; ERb SRC1 inh: 1.1

How did C/C(CCc1ccc2c(c1)OCO2)=N\N=C1\NC(=O)CC(C(=O)Nc2ccc(Cl)cc2)S1 (configuration not stated) do in these assays?
PTPN22 inh 2: -3.4; LYP act: 6.2; FAK inh: -2.0

What do the screens show for `CC(=O)[C@@H]1[C@@H]2C(=O)N(C3CCCCC3)C(=O)[C@@H]2C2c3ccccc3C=CN21` (some centres not stated)?
ERa coact inh: -3.7; ERa coact pot: 95.3; PTPN22 inh 2: 2.5; LYP act: 1.6; FAK inh: 12.7; ERb SRC1 inh: -11.6

What do the screens show for `Cc1ccc(S(=O)(=O)c2c(N)n(/N=C/c3ccco3)c3nc4ccccc4nc23)cc1`?
ERa coact inh: -0.2; ERa coact pot: 111.7; PTPN22 inh 2: -6.5; LYP act: 5.7; FAK inh: -6.8; ERb SRC1 inh: 23.8

What do the screens show for `COC(=O)c1ccccc1NC(=O)CN1CCN(C23CC4CC(CC(C4)C2)C3)CC1`?
ERa coact inh: -5.1; ERa coact pot: 81.8; ERb SRC1 inh: -6.5

What do the screens show for `c1ccc(C2=Nn3c(nnc3-c3cc(-c4ccccc4)n[nH]3)SC2)cc1`?
ERa coact inh: 25.9; ERa coact pot: 101.7; PTPN22 inh 2: 0.2; LYP act: -2.4; FAK inh: -0.7; ERb SRC1 inh: -3.3

What do the screens show for `Cc1cc(C(=O)CSc2nnc(-c3cccnc3)n2-c2ccccc2F)c(C)n1C`?
ERa coact inh: 69.9*; ERa coact pot: 55.3; PTPN22 inh 2: -21.4; LYP act: 19.6; FAK inh: -3.8; ERb SRC1 inh: 31.2

What do the screens show for `CN(C(=O)CN1CCC(NC(=O)C2CCCCC2)CC1)C1CCCCC1`?
ERa coact inh: 1.8; ERa coact pot: 211.1*[fluorescence artefact?]; PTPN22 inh 2: 14.5; LYP act: -12.4; FAK inh: -3.1; ERb SRC1 inh: 3.1

How did CC(C(=O)N1CCCc2ccccc21)N1C(=O)c2ccccc2C1=O (configuration not stated) do in these assays?
ERa coact inh: -1.6; ERa coact pot: 95.5; PTPN22 inh 2: 3.5; LYP act: -3.0; FAK inh: -1.8; ERb SRC1 inh: -7.2

What do the screens show for `Cc1cc(-c2csc(N)n2)c(C)n1CCC(C)C`?
ERa coact inh: 9.2; ERa coact pot: 59.2; PTPN22 inh 2: 28.2*; LYP act: -28.6; FAK inh: 2.4; ERb SRC1 inh: 15.0

What do the screens show for `O=C(Cc1cccs1)Nc1ccccn1`?
ERa coact inh: 56.1*; ERa coact pot: 71.7; PTPN22 inh 2: 0.7; LYP act: -1.4; FAK inh: -0.9; ERb SRC1 inh: 55.0*

Results for CC(C)C(=O)Nc1ccc2oc(-c3cc(F)c(F)cc3Cl)nc2c1 ?
ERa coact inh: 5.3; ERa coact pot: 217.3*; PTPN22 inh 2: 2.7; LYP act: -1.0; FAK inh: -1.6; ERb SRC1 inh: 13.0

What do the screens show for `N#CC1=C(SCC(=O)Nc2cccc3cccnc23)NC(=O)C(C#N)C12CCCCC2` (configuration not stated)?
ERa coact inh: 65.7*[fluorescence artefact?]; ERa coact pot: 51.5; PTPN22 inh 2: 10.0; LYP act: -11.5; FAK inh: -1.5; ERb SRC1 inh: 51.5*

Results for COc1ccccc1-c1noc(-c2cc(OC)c(OC)c(OC)c2)n1 ?
ERa coact inh: -14.9; ERa coact pot: 98.2; PTPN22 inh 2: -6.5; LYP act: 5.8; FAK inh: -1.4; ERb SRC1 inh: -5.9

What do the screens show for `COc1ccccc1-c1cc(C(=O)NCCc2ccccc2)no1`?
ERa coact inh: -4.1; ERa coact pot: 105.0; PTPN22 inh 2: -0.3; LYP act: 3.7; FAK inh: 3.0; ERb SRC1 inh: -6.5

How did COc1ccc(-c2nnn(CC(=O)NCCc3c[nH]c4ccccc34)n2)cc1OC do in these assays?
PTPN22 inh 2: 11.2; LYP act: -9.9; FAK inh: 5.8

What do the screens show for `COCCOC(=O)c1c(C)oc2ccc(NS(=O)(=O)c3ccc(C(=O)O)cc3)cc12`?
ERa coact inh: 39.0; ERa coact pot: 49.2; ERb SRC1 inh: 53.7*[fluorescence artefact?]

How did COc1cccc(C2C(C(C)=O)=C(O)C(=O)N2Cc2ccco2)c1 (configuration not stated) do in these assays?
ERa coact inh: 58.2*[fluorescence artefact?]; ERa coact pot: 153.1; PTPN22 inh 2: -12.9; LYP act: 15.8; FAK inh: -4.6; ERb SRC1 inh: -6.0

What do the screens show for `CCC(Sc1nc(C)cc(=O)[nH]1)C(=O)Nc1nc2c(s1)CCCC2` (configuration not stated)?
ERa coact inh: -3.1; ERa coact pot: 106.3; PTPN22 inh 2: 21.9; LYP act: -23.3; FAK inh: -3.0; ERb SRC1 inh: -2.0

Results for CCc1ccc(C(=O)Cn2ncc(Cl)c(Cl)c2=O)cc1 ?
ERa coact inh: 2.7; ERa coact pot: 58.0; PTPN22 inh 2: 0.5; LYP act: 3.7; FAK inh: 5.0; ERb SRC1 inh: 52.0*

Results for O=C(Nc1ccc2oc(-c3cccc4ccccc34)nc2c1)c1ncn[nH]1 ?
PTPN22 inh 2: 52.5*; LYP act: -54.4; FAK inh: 3.9

Results for C=CCn1c(=O)[nH]c2cc(C(=O)N3CCN(c4ccc(C(C)=O)cc4)CC3)ccc2c1=O ?
ERa coact inh: 67.7*; ERa coact pot: 105.7; PTPN22 inh 2: 11.2; LYP act: -12.4; FAK inh: 14.4; ERb SRC1 inh: 36.5

What do the screens show for `CN1C(=O)/C(=C2\SC(=S)N(CC3CCCO3)C2=O)c2ccccc21` (configuration not stated)?
ERa coact inh: -1.0; ERa coact pot: 104.6; PTPN22 inh 2: -0.8; LYP act: -1.9; FAK inh: -5.2; ERb SRC1 inh: -5.6

Results for Cc1c(C)n(C(=O)CSc2nc3ccccc3[nH]2)c2ccccc12 ?
ERa coact inh: 55.3*[fluorescence artefact?]; ERa coact pot: 16.7; PTPN22 inh 2: 4.1; LYP act: -4.1; FAK inh: 3.3; ERb SRC1 inh: 21.1

Assay outcomes deposited in PubChem by several laboratories.
